Records with an inconclusive call do not appear. Entries that show only a call come without a potency. The source made the active and inactive calls. Calls follow the shape of the dose curve; as a rule, active = well fitted cell-killing curve with a large enough effect; inconclusive = small, poorly fitted or top-dose-only effect, or effect the other way; inactive = no such curve, though single readings can be large or run the other way.
Potency is read from the fitted curve at half-maximal effect.

A short description of this experiment: Viability qHTS for spleen associated tyrosine kinase inhibitor (SYKi) naive MV4-11 cells (AID 1963823). Also: nearly all actives have a fitted effect of over 40% in size. The following applies: MV4-11 AML viability, CellTiter-Glo luminescence, 72 h; series mostly up to 45 µM. In short, it runs like this: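 Luminescence from CellTiter-Glo, developed 10 min at room temperature, gave viability of MV4-11 cells never exposed to SYK inhibitor. Cells (500/well) had been incubated with compounds for 72 hr under standard culture conditions.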
A general note: In qHTS, concentration-response curves come from the screen itself.
As to `N#C[C@@H]1C[C@H](F)CN1C(=O)CNC1[C@H]2CN(C(=O)c3ccc(F)cc3)C[C@@H]12` (some centres not stated), the Potency result is “inactive”. The same measure, in the same setting: the same measure for `COC(O)(CC(C)C)C1Oc2cc(C)[nH]c(=O)c2O1` (configuration not stated): “inactive”. Still for that read-out and setting: the figure for `O=C(Nc1nc2ccc([N+](=O)[O-])cc2s1)C1CCCCC1` is 20.6 µM (active). Same read-out and setting: the entry for `CC1=C2C=C(CO)C(CO)CCC2(C)CCC1=O` (configuration not stated) is “inactive”; for `COc1cc(C(O)C(CO)Oc2ccc(CCCO[C@@H]3O[C@@H](C)[C@H](O)[C@@H](O)[C@H]3O)cc2OC)ccc1O` (some centres not stated) it is “inactive”. On to `O=C(Nc1ccc2[nH]ncc2c1)C1CCC1`, for which the Potency result is “inactive”. Turning to `C[C@@H]1[C@H]2[C@H](O[C@@H]3O[C@H](CO)[C@@H](O)[C@H](O)[C@H]3O)OC=C(C(=O)O)[C@H]2C[C@@H]1OC(=O)/C=C/c1ccc(O)cc1`, the Potency result was “inactive”. In the case of `O=C1NCCSc2c1sc1ccc(O)cc21`, the Potency is 2.59 µM (active). For the compound `Cc1ccccc1-c1cc(N2CCN(C)CC2)ncc1N(C)C(=O)C(C)(C)c1cc(C(F)(F)F)cc(C(F)(F)F)c1`, the Potency entry is “inactive”. On to `C/C=C/C=C/C=C/C(=O)O[C@@H]1[C@@H](OC)C2=C(C(=O)N(C(CCC(=O)O)C(=O)O)C2)[C@@]2(C)CCCC(C)(C)[C@H]12` (some centres not stated), for which the Potency entry was “inactive”. On the same count and under the same terms, the same measure for `C=C1CC[C@@H]2C(C)(C)CCC[C@@]2(C)[C@@H]1CC/C(=C/C(=O)OC)COC(C)=O`: “inactive”. On the same count and under the same terms, the same measure for `COC(=O)C1=CO[C@@H](O[C@@H]2O[C@H](CO)[C@@H](O)[C@H](O)[C@H]2O)[C@H]2[C@@H]1[C@H](O)[C@H](O)[C@]2(C)O`: “inactive”; for `CC1CCC2(C)C(CC(O)C(O)C23CO3)C1(C)CCC1=CC(O)OC1=O` (configuration not stated): “inactive”; for `COc1cc(/C=C/C(=O)O[C@H]2C[C@@H]3C(C(=O)O)=CO[C@@H](O[C@@H]4O[C@H](CO)[C@@H](O)[C@H](O)[C@H]4O)[C@@H]3[C@H]2C)ccc1O`: “inactive”. The same measure, in the same setting: the entry for `CC1=C[C@H]2[C@@H](CC1=O)[C@H](C)C[C@H](O)[C@H]2C(C)C` is “inactive”; for `O=C1Nc2ccc(O)cc2O[C@H]1O[C@@H]1O[C@H](CO)[C@@H](O)[C@H](O)[C@H]1O` it is “inactive”.

For `CC1(C)CC[C@]2(C(=O)O[C@@H]3O[C@H](CO)[C@@H](O)[C@H](O)[C@H]3O)CC[C@]3(C)C(=CCC4[C@@]5(C)CC[C@H](O[C@@H]6O[C@H](C(=O)O)[C@@H](O)[C@H](O)[C@H]6O)[C@@](C)(CO)C5CC[C@]43C)C2C1` (some centres not stated), the viability (% of control) was 98% [at 9.25 µM] (inactive).

The values above are taken from PubChem BioAssay (NCATS).
